Screen size: about 13,000 compounds; about 3,200 (25%) showed an effect of 50% or more. Some of the results follow.
System: P. falciparum stage V gametocytes
Set-up: BacTiter-Glo ATP luminescence viability of purified stage V gametocytes in 384-well plates, per cent inhibition versus DMSO
Details: 48 h, 5 µM; inhibitor

SMILES | % Inhibition [%]
Nc1ncc(-c2ccc(F)cc2)cc1-c1nc2ccc(Cl)cc2[nH]1 [TCMDC-138810] | -32.19
Cc1cc(C(=O)NC2CCN(CC3(c4ccc(Cl)cc4)CCC3)CC2)on1 [TCMDC-124833] | 85.33
O=C(Nc1cccc(C(F)(F)F)c1)N1CCOC(CCN2CCC3(CCc4ccccc43)CC2)(c2ccc(Cl)c(Cl)c2)C1 (stereo not drawn) [TCMDC-135340] | -5.677
CCOc1cc(C(=O)NCCc2ccc(Cl)c(Cl)c2)ccc1-c1nc2ccc(Cl)cc2[nH]1 [TCMDC-140905] | -12.3
COc1ccc(C(=O)CCC(=O)N(Cc2ccc(-c3ccc(CNCCc4ccc(S(C)(=O)=O)cc4)cn3)cc2)C(C)CN(C)C)cc1F (stereo not drawn) [TCMDC-141512] | 102.4
COc1ccc(/C=C/C(=O)Nc2ccc(-c3ccncc3)cc2)cc1CCCN(C)C [TCMDC-132082] | 72.07
CNCCCCCCc1ccc(CC(C)NCC(O)c2cccc(Cl)c2)cc1 (stereo not drawn) [TCMDC-131495] | 95.63
CCOc1cccc(C(=O)Nc2cccc(CN3CCCN(Cc4cccc(O)c4)CC3)c2)c1 [TCMDC-141861] | -4.748
CC(CN1CCN(C)CC1)C(=O)Nc1cccc(-c2ccc(-c3nc4ccc(C(F)(F)F)cc4[nH]3)cc2)c1 (stereo not drawn) [TCMDC-137152] | 80.48
CCCc1cc(OC)c(CC2c3cc(O)c(C)cc3CCN2C)cc1OC (stereo not drawn) [TCMDC-137164] | -32.49
Oc1ccc(CCNc2nc(NCCCOc3cc(CN4CCCCC4)ccc3F)nc(N3CCNCC3)n2)cc1 [TCMDC-134044] | 66.8
Cc1cc(C(=O)NC2CCN(CC3(c4ccccc4)CCCCC3)CC2)on1 [TCMDC-124832] | 67.12
CCNc1cc(C)nc(Nc2ccc(NC(=O)c3ccccc3)cc2)n1 [TCMDC-124988] | -14.46
CN(C)CC1CCCN1Cc1ccccc1-c1cnn(C)c(=O)c1Oc1ccc(F)cc1 (stereo not drawn) [TCMDC-135098] | 10.73
Cc1cc(C(=O)NC2CCN(Cc3ccccc3)CC2)ccc1-c1nc2cc(Cl)c(Cl)cc2[nH]1 [TCMDC-140081] | 10.28
COc1ccc(C2CC(=O)C3=C(C2)NC(C)=C(C(=O)OC2CCCC2)C3c2cccc(O)c2)cc1OC (stereo not drawn) [TCMDC-125638] | 22.13
COc1ccc(NC(=O)NC2CCN(c3ccnc4cc(Cl)ccc34)CC2)cc1 [TCMDC-133573] | -92.42
O=C(Nc1cccc(-c2csc(-c3nc4ccccc4[nH]3)c2)c1)c1ccoc1 [TCMDC-132404] | 1.607
O=C(Nc1ccc(-c2ccc(-c3nc4ccccc4[nH]3)s2)cc1)Nc1ccsc1 [TCMDC-133219] | 69.14
CC1(C)N=C(N)N=C(N)N1OCCCOc1ccccc1Cl [TCMDC-131739] | -0.9938
Oc1ccc2c(CNCCc3ccccc3)c(O)ccc2c1CNCCc1ccccc1 [TCMDC-137582] | -11.34
CCCCCN=C(N)N/N=C/c1c[nH]c2ccc(OC)cc12 [TCMDC-125887] | 106.4
CC(=O)c1c(CC(=O)O)c2ccccc2n1O [TCMDC-131414] | 58.24
COc1ccc(CNCc2ccc(-c3ccc(-c4nc5ccccc5[nH]4)cc3)cc2)cc1.O=C(O)C(F)(F)F [TCMDC-132730] | 80.88

SMILES | % Inhibition [%]
CCCC(C)Nc1nc(C)cc(N[C@@H](Cc2ccccc2)C(=O)Nc2ccc(OC)cc2)n1 (stereo partly drawn) [TCMDC-134881] | -19.42
N#Cc1ccc(N(CCOc2ccc3c(c2)CCC(=O)N3)Cc2ccccc2C(F)(F)F)cc1C(F)(F)F [TCMDC-132801] | 23.33
Cc1ccc(C2CCN(CCCCNC(=O)c3ccc(NC(=O)c4ccc(Cl)cc4)cc3)CC2)c(OCC2CC2)c1 [TCMDC-138541] | 76.06
Clc1cc(Nc2ccnc3ccc(Br)cc23)ccc1Oc1ccc(Cl)c2ccccc12 [TCMDC-123834] | -13.4
CCc1cn2c3c(cc(C(=O)N[C@@H](Cc4ccccc4)[C@H](O)CNCc4ccccc4C)cc13)N(C)S(=O)(=O)CC2 [TCMDC-135922] | -22.32
Cc1[nH]c(C)c(-c2ccc(C(=O)c3ccc(Cl)cc3)cc2)c(=O)c1Cl [TCMDC-137413] | 70.39
C=CCOC(=O)N1CCC(CNCc2ccc(-c3cccc(-c4nc5ccccc5[nH]4)c3)cc2)C1.O=C(O)C(F)(F)F (stereo not drawn) [TCMDC-132566] | 89.86
O=[N+]([O-])c1cccc(CNCC2CCN(CCc3ccccc3)CC2)c1 [TCMDC-141210] | 2.081
CCC1N=C(N)N=C(N)N1OCc1cccc2ccccc12 (stereo not drawn) [TCMDC-131592] | 22.21
COc1cc2nc(N3CCC(CNC(=O)c4ccc(-c5ccc(C(=O)N(C)C)cc5OCCO)cc4)CC3)nc(N)c2cc1OC [TCMDC-138766] | -18.75
COc1cccc(C(C)(C)NC[C@@H](O)[C@H](Cc2ccccc2)NC(=O)c2cc(C3CCCC3)cc(N3CCCCS3(=O)=O)c2F)c1 [TCMDC-135510] | 45.23
O=[N+]([O-])c1ccc(-c2ccc(C=NNc3nc(Nc4ccccc4)nc(Nc4ccccc4)n3)o2)cc1 [TCMDC-124230] | -25.78
Nc1c2c(nc3ccc(NC(=O)CCCCCCc4ccccc4)cc13)CCCC2 [TCMDC-139056] | 74.85
Cc1noc(C)c1CN1CCCN(c2ccc3c(c2)CCN(Cc2ccc(-c4ncc[nH]4)cc2)CC3)CC1 [TCMDC-136548] | -0.683
CCOC(=O)C1=C(C)NC2=C(C(=O)CC(C)(C)C2)C1c1ccc(Br)cc1 (stereo not drawn) [TCMDC-124142] | 9.854
CC(C)(C)NCc1cc(Nc2ccnc3cc(Cl)ccc23)ccc1F [TCMDC-135909] | -17.74
Cc1cccc2nc(-c3cccc(-c4ccc(CNCCc5ccncc5)cc4)c3)[nH]c12.O=C(O)C(F)(F)F [TCMDC-132846] | -3.628
COc1ccc2nccc([C@@H](O)CN3CCC(NC(=O)c4cc5c(F)cc(F)cc5[nH]4)CC3)c2c1 [TCMDC-140781] | -8.295
CC(O)C1CCCCN1C(=O)c1ccc(-c2ccc(-c3nc4ccccc4[nH]3)s2)cc1 (stereo not drawn) [TCMDC-132330] | -3.595
O=C(NCCCCN1CCC(c2ccc(C(F)(F)F)cc2C(F)(F)F)CC1)c1ccc(NC(=O)c2ccc(Cl)cc2)cc1 [TCMDC-138343] | -51.81
CCN(CC)CCN(Cc1ccc(-c2ccc(C(F)(F)F)s2)cc1)C(=O)Cn1c(CCc2cccc(F)c2F)nc(=O)c2ccccc21 [TCMDC-141262] | 57
O=C(/C=C/c1ccc(Cl)c(Cl)c1)NC1CCC(CN2CCC(c3c[nH]c4ccncc34)CC2)CC1 (stereo not drawn) [TCMDC-140109] | 103.5
Cc1cccc(Cl)c1Nc1nnc(-c2cccc(C(=O)NC[C@@H]3CC[C@H]4C[C@@H]3C4(C)C)c2)o1 [TCMDC-135040] | -14.01
Cc1ccc(Oc2ccc(CNc3nc(Nc4cccc(F)c4)nc(Nc4cccc(F)c4)n3)cc2)cc1 [TCMDC-135138] | 50.43

SMILES | % Inhibition [%]
CCOCCCn1c(=N)c(C(=O)NCc2ccc(OC)cc2)cc2c(=O)n3cccc(C)c3nc21 [TCMDC-125406] | 75.07
CCOC(=O)c1c(NC(=O)c2ccccc2)sc2c(O)c(CNC3CCCCC3)ccc12 [TCMDC-124070] | 25.8
NC(=O)c1cnc2cc(-c3ccncc3)cc(Nc3ccc(NC(=O)C4CCCCC4)cc3)c2c1 [TCMDC-135182] | -67.69
c1ccc2[nH]c(-c3ccc(-c4ccc(CN5CCN(CCN6CCOCC6)CC5)cc4)s3)nc2c1 [TCMDC-133938] | 11.37
O=C(Nc1ccc(Cn2ncc(N3CCCNCC3)c(Cl)c2=O)cc1)Nc1cccc(SC(F)(F)F)c1 [TCMDC-133321] | -32.98
O=C(c1cc(OC(F)(F)F)ccc1O)N1CCN(c2ccccc2)CC1 [TCMDC-141127] | 10.35
COc1ccc(-c2csc(NC(=O)CCC(=O)O)n2)cc1OC [TCMDC-124274] | -7.165
Nc1nc(N)c2c(ccc3nn(Cc4cccnc4)cc32)n1 [TCMDC-137968] | -0.02415
N#CCOc1c(C2CCN(CCCCNC(=O)c3ccc(-c4ccc(C(F)(F)F)cc4)cc3)CC2)ccc2c1CCCC2 [TCMDC-138769] | 92.11
CC(C)c1ccc(NC(=O)c2ccc(C(=O)NC3CCN(Cc4ccsc4)C3)cc2)cc1 (stereo not drawn) [TCMDC-136745] | -11.55
O=C(c1ccccc1)N1COCC(CCN2CCC(N3CCCC3)CC2)(c2ccc(Cl)c(Cl)c2)C1 (stereo not drawn) [TCMDC-141760] | 43.61
O=C(NCc1ccco1)c1ccc(S(=O)(=O)c2ccc(Cl)cc2)cc1 [TCMDC-124393] | 65.45
CC1CCN(c2nc(C(=O)Nc3ccc(F)cc3C(F)(F)F)c(C(C)C)s2)CC1 [TCMDC-134661] | -14.15
COc1ccc2ccc(F)c(CC(=O)N3CCOC(CNCc4cccc(-c5ccc(F)cc5)n4)C3)c2n1 (stereo not drawn) [TCMDC-135026] | -25.99
COc1ccc(NC(=O)[C@H](CC(C)C)Nc2cc(C)nc(NCCc3ccccc3)n2)cc1 [TCMDC-134778] | 31.74
Cc1cc(NC(=O)c2ccco2)ccc1OC1CCN(Cc2ccc(F)cc2)C1 (stereo not drawn) [TCMDC-133760] | 22.57
CCCNCc1ccc(-c2ccc(CN(Cc3cnc(C)cn3)C(=O)/C=C/c3ccccc3C)cc2)nc1 [TCMDC-141545] | 35.86
CCOC(=O)NCCSC(C)(C)[C@H](NC(=O)[C@H](Cc1cc2ccccc2s1)[C@H](CC)N(O)C=O)C(=O)Nc1nccs1 [TCMDC-137792] | 7.703
COc1ccc(OC(C)CNC(=O)c2cc([N+](=O)[O-])ccc2-c2ccc(OC)cc2)cc1 (stereo not drawn) [TCMDC-132303] | 16.94
Nc1nc(N)c2c3c(ccc2n1)CCC3 [TCMDC-137720] | -10.07
OC(CN1c2ccccc2Sc2ccccc21)CN(C1CCCCC1)C1CCCCC1 (stereo not drawn) [TCMDC-125553] | 51.78
O=c1cc(NCCCNCc2ccc3c(c2)OC(F)(F)O3)[nH]c2ccccc12 [TCMDC-139426] | -44.23
COC(=O)c1ccc(CC(C)NCC(O)c2cccc(I)c2)cc1 (stereo not drawn) [TCMDC-131484] | -10.65
CCNc1cc(C)nc(Nc2ccc(NS(=O)(=O)c3ccccc3)cc2)n1 [TCMDC-124954] | -28.24
